# According to PubChem BioAssay AID686979 (National Center for Advancing Translational Sciences (NCATS), 2013):
# Where “and” joins values, the source holds several entries; their conditions need not be identical. Equal values may be shown once. Out of some 420,000 compounds screened, about 50,000 (12%) were called active. Not shown: some 26% with an inconclusive outcome. Calls come from the whole dose curve; as a rule, active = well fitted inhibition curve with a large enough effect; inconclusive = small, poorly fitted or top-dose-only effect; inactive = flat fitted curve, though single readings scatter. The sample as a whole holds a higher share of actives than the screen did. More than one record can exist for a structure, and the calls need not agree.
# Experiment: qHTS for Inhibitors of human tyrosyl-DNA phosphodiesterase 1 (TDP1): qHTS in cells in presence of CPT; note: nearly all actives have a fitted effect of over 55% in size
# Details: chicken DT40 Tdp1-/-;hTDP1 cells + 20 nM CPT, ATP luminescence, 48 h; series mostly up to 46.2 µM; activity change, negative = growth inhibition: at the top concentration
# Summary of the method: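 Chicken DT40 Tdp1-/- cells complemented with human TDP1, 400 cells/well, exposed to compounds plus 20 nM camptothecin for at least 48 h at 37 C; viability read as ATP content by CellTiter-Glo luminescence.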
# % is set by controls: 0 for no effect and ±100 for the full control effect; potency is the fitted concentration of half-maximal effect.
SMILES,"activity change, negative = growth inhibition",Potency
O=C(COC(=O)c1ncc(Cl)c(Cl)c1Cl)NNC(=O)c1ccccc1,-26.2% (inactive),–
COc1ccc(NS(=O)(=O)c2cc(NC(=O)c3ccc(S(=O)(=O)N(C)C)cc3)ccc2N2CCOCC2)cc1,-1.24% (inactive),–
CCN(CC)Cc1nc2sc(C)c(C)c2c(=O)[nH]1,-3.36% (inactive),–
Cc1ccc(S(=O)(=O)N2CCC(C(=O)N3CCCCCCC3)CC2)cc1,–,20.6 µM (active)
COc1cccc(CC(=O)OCC(=O)NCc2ccc3c(c2)OCO3)c1,-6.33% (inactive),–
COc1ccccc1N1CCN(c2nc(C)cc(=O)[nH]2)CC1,19.5% (inactive),–
Cc1ccc(C)c(N2CCN(C(=O)Cc3c(C(=O)O)c(C)cn3C)CC2)c1,-19.6% (inactive),–
CCCN(CC(=O)Nc1ccc(OC)c(OC)c1)CC(=O)Nc1ccc(F)c(F)c1F,-0.473% (inactive),–
CCN(C(=O)COC(=O)c1cc(S(=O)(=O)N2CCc3ccccc32)ccc1OC)C1CCS(=O)(=O)C1 (centres undefined),1.42% (inactive),–
CC(=O)Nc1cc(C(=O)N2CCc3c(Cl)cccc3C2)cc2ncn(CCc3ccccn3)c12,-10.1% [at 9.04 µM] (inactive),–
COc1ccc(-c2nnc(SCC(=O)Nc3cccnc3Cl)n2C)cc1,-0.741% (inactive),–
N#Cc1ccccc1NC(=O)c1ccc2c(c1)OCO2,-4.16% (inactive),–
CC(=O)Nc1ccc(NC(=O)c2ccc3c(c2)C(=O)N(c2ccccc2C)C3=O)cc1,-2.84% (inactive),–
CCn1c(/C=C/c2ccc([N+](=O)[O-])o2)nc2ccccc2c1=O,–,1.3 µM (active)
CC(C)c1cc(Cn2c3ccccc3c(=O)n2C(C)Cn2cc(C3CC3)nn2)on1 (centres undefined),9.99% (inactive),–
CCC(C)CN1C(=O)CN(S(C)(=O)=O)CC1(C)C(=O)Nc1ccc2c(c1)OCCO2 (centres undefined),-11.4% (inactive),–
COc1cccc(C(=O)NC2(C(F)(F)F)C(=O)Nc3c2c(=O)[nH]c(=O)n3-c2ccc(C)cc2)c1 (centres undefined),–,25.9 µM (active)
COc1cc2c(cc1OC)CN(C(=O)c1ccc(S(=O)(=O)N3CCCCCC3)cc1)CC2,–,20.6 µM (active)
O=C(Nc1ccc(O)cc1)c1ccc(NC(=O)c2ccco2)cc1,-8.54% (inactive),–
COc1ccc(C(C(=O)NCC2CCCO2)N(C(=O)Cn2nnc3ccccc32)c2ccc(NC(C)=O)cc2)cc1OC (centres undefined),-3.72% (inactive),–
CC(C)CC(=O)Nc1nnc(S(=O)(=O)N(C)c2ccc(Cl)cc2)s1,–,inactive and 146 nM (active)
NS(=O)(=O)c1ccc(NC(=O)COC(=O)c2cc3ccccc3oc2=O)cc1,-17.9% (inactive),–
COc1ccc(N2CC(C(=O)NCCN3C(=O)S/C(=C\c4cccnc4)C3=O)CC2=O)c(OC)c1 (centres undefined),-2.78% (inactive),–
COc1ccc(CCNC(=O)C2CCCN2C(=O)Nc2ccccc2)cc1OC (centres undefined),1.85% (inactive),–
O=C1CCCCC1C(=O)c1ccccc1 (centres undefined),10.3% (inactive),–

SMILES,"activity change, negative = growth inhibition",Potency
CC1CC1C(=O)OCC(=O)Nc1cccc(F)c1 (centres undefined),-16.1% (inactive),–
O=C(CC1CCCCC1)NCc1ccccc1,-27.5% (inactive),–
Cc1ccc(Sc2cc(C(=O)c3ccccc3C(=O)O)ccc2[N+](=O)[O-])cc1,-8.99% (inactive),–
COC(=O)C(C)Oc1ccc2c(-c3cccc([N+](=O)[O-])c3)cc(=O)oc2c1 (centres undefined),-14.6% (inactive),–
CCCCN(C(=O)/C=C/c1ccco1)c1c(N)n(CC(C)C)c(=O)[nH]c1=O,6.51% (inactive),–
Cc1csc(NC(=O)NC2(C(F)(F)F)Oc3ccccc3O2)n1,–,20.6 µM (active)
COc1cccc(NC(=O)C2CCCN(c3ncnc4c3nc3n4CCCCC3)C2)c1 (centres undefined),–,20.6 µM (active)
CSc1nc2nc(-c3cccc(C(F)(F)F)c3)ccn2n1,15.5% (inactive),–
CCOC(=O)C1=C(C)NC(=S)NC1c1cccs1 (centres undefined),2.09% (inactive),–
CC(C)(C)OC(=O)N1CCC(c2c(C(=O)N3CCN(c4cccc(Cl)c4)CC3)cnn2-c2cccc(Cl)c2)CC1,–,14.6 µM (active)
COc1cccc(NC(=O)c2cc(S(=O)(=O)N3CCc4ccccc43)cn2C)c1,1.38% (inactive),–
Cc1cc(=O)oc2cc(OCC(=O)N3CCN(c4ccc(F)cc4)CC3)c(Cl)cc12,-12% (inactive),–
COc1ccccc1CNc1nc(Nc2ccccc2Cl)c2sccc2n1,–,9.2 µM (active)
Cc1ccc(S(=O)(=O)N2CCN(C(=O)c3cc(S(=O)(=O)N4CCOCC4)ccc3F)CC2)cc1,-24.8% (inactive),–
Cc1ccc(SCC(=O)N2CCN(c3ccc(F)cc3)CC2)cc1,-23% (inactive),–
N#Cc1ccc[n+](CC(=O)c2ccc(O)c(O)c2)c1,-3.73% (inactive),–
O=C(NNC1=C(C(=O)C(F)(F)F)CCC1)c1ccncc1,–,1.64 µM (active)
COC(=O)COc1ccc2c(=O)c(Oc3ccccc3Br)coc2c1,9.84% (inactive),–
COc1ccc2c(c1)C(NS(=O)(=O)OCC(Cl)(Cl)Cl)CCC2 (centres undefined),-25.2% (inactive),–
CCOc1ccc(CNC(=O)c2cccc(Nc3nc4ccccc4n4nnnc34)c2)cc1OC,-12% (inactive),–
O=C(N/N=C/c1ccc2c(c1)OCO2)c1ccc(Cn2cc([N+](=O)[O-])cn2)o1,0.995% (inactive),–
Cc1nnc(NC(=O)CCCOc2ccccc2)s1,-8.05% (inactive),–
CN(C)c1ccc(C2N(C)C(=O)c3ccccc3N2C)cc1 (centres undefined),-15.1% (inactive),–
Cc1ccc(S(=O)(=O)N2CCOCC2)cc1C(=O)NC(=S)N(Cc1ccccc1)C(C)C,6.11% (inactive),–
COc1cccc(C(=O)n2ccc(-c3cccs3)n2)c1,5.04% (inactive),–

SMILES,"activity change, negative = growth inhibition",Potency
CC(C)[C@H](CO)Nc1nc(Nc2cc(N)cc(Cl)c2)c2ncn(C(C)C)c2n1,–,4.73 µM (active)
COc1ccc(NC(=O)CCC(=O)Nc2cc(OC)c(NC(=O)c3ccco3)cc2OC)c(OC)c1,-26.9% (inactive),–
COC(=O)[C@H]1C[C@H](OC(=O)NCc2ccccc2)[C@@]2(O)CN(S(=O)(=O)c3ccc(C)cc3)CC2[C@H]1C(=O)OC (some centres undefined),-28.5% (inactive),–
O=C(N/N=C/c1ccoc1)c1ccc(Cl)cc1Cl,-6.06% (inactive),–
COC(=O)C1=C(C(=O)OC)[C@@H]2N(C)c3ccccc3[C@@]23C[C@@H](C(=O)OC)N(C(=O)c2ccco2)C3=N1,2.69% (inactive),–
Cc1cc(C)cc(C(=O)N2CCN=C2SCc2ccc([N+](=O)[O-])cc2)c1,-20.2% (inactive),–
O=S1(=O)CCO[C@H]2Cc3ccccc3[C@H]2N1Cc1ccccc1,-13.6% (inactive),–
Cc1cccc(OCC(O)CN2CCN(S(=O)(=O)c3ccc(C)cc3C)CC2)c1 (centres undefined),-21.3% (inactive),–
Cc1ccc(C)c(NC(=O)COC(=O)Cn2c(C)csc2=O)c1,-13.9% (inactive),–
CCOc1ccc(CN2CCNC(=O)C2CC(=O)NCCCC2CCCC2)cc1 (centres undefined),–,16.4 µM (active)
Oc1ccc(CN2CCN(c3ncccn3)CC2)cc1,0.51% (inactive),–
CCN(C(=O)CSc1ncnc2c1cnn2-c1ccccc1)C1CCS(=O)(=O)C1 (centres undefined),-4.58% (inactive),–
O=C(c1cc(COc2cccc(C(F)(F)F)c2)on1)N1CCSCC1,-23.1% (inactive),–
CCOc1ccc(N(C)S(=O)(=O)c2cnc[nH]2)cc1,0.234% (inactive),–
C=CCN1C(=O)C2(OCCCO2)c2cccc(Cl)c21,-7.94% (inactive),–
COC(=O)[C@H]1[C@H]2C[C@H]3c4[nH]c5ccccc5c4CCN3C[C@@H]2CC[C@@H]1O,-1.82% (inactive),–
CCn1ccnc1CN(C)C(=O)c1cc(COc2ccc(-n3cncn3)cc2)on1,-21.3% (inactive),–
CCOc1ccc(C(=O)Nc2c3c(nn2-c2ccccc2)CS(=O)(=O)C3)cc1,-2.2% (inactive),–
O=C1NCCn2nc3ccccc3c21,-1.79% (inactive),–
Cc1cc(C)n2nc(C(=O)OC(C)C(=O)c3cc(C)c(C)cc3C)nc2n1 (centres undefined),9.74% (inactive),–
Oc1ccc(Br)cc1C1C=C(c2ccc3c(c2)OCO3)NC(c2ccc(Cl)cc2)N1 (centres undefined),–,7.08 µM (active)
COC(=O)CNC(=O)c1cc(-c2ccncc2)nc2ccccc12,16.5% (inactive),–
O=c1ccc(-c2ccc(S(=O)(=O)Nc3ccccc3)o2)n[nH]1,-6.29% (inactive),–
COC(=O)c1cc(NC(=O)CCS(=O)(=O)c2cc(Br)cc3c2N(C(=O)C2CC2)CC3)cc(C(=O)OC)c1,-2.75% (inactive),–
O=C(CCCOc1ccccc1)NNC(=O)c1ccc(Cl)cc1,1.38% (inactive),–

SMILES,"activity change, negative = growth inhibition",Potency
COC(=O)c1ccccc1NC(=O)CSc1nc2c(c(=O)[nH]1)CCC2,-3% (inactive),–
CCSc1sc(CC)cc1C=O,-12.7% (inactive),–
c1ccc2c(CSCc3nc4ccccc4[nH]3)cccc2c1,–,16.4 µM (active)
CCOc1ccccc1N1CN(Cc2ccccc2)CNC1=S,-17.4% (inactive),–
CC(=O)Nc1c(C)nn(-c2ccccc2)c1N1CCC(C(=O)Nc2cc(Cl)ccc2C)CC1,-4.16% (inactive),–
O=C(COc1ccccc1Cl)Nc1ccccc1C(=O)NC1CC1,–,23.1 µM (active)
COc1cc(OC)cc(C(=O)NCCSCc2ccc(Cl)cc2)c1,-3.77% (inactive),–
COc1ccc(CNC(=O)C2CCN(C(=O)c3ccco3)CC2)cc1,-4.73% (inactive),–
CC(C(=O)NCCc1ccc(S(N)(=O)=O)cc1)N1C(=O)CC(C)(C)Sc2ccccc21 (centres undefined),19.7% (inactive),–
COCc1c(C(=O)NC2CCCCC2)cnn1-c1nccc(-c2ccccc2OC)n1,5.12% [at 9.04 µM] (inactive),–
CCOCC(=O)Nc1sc2c(c1C(=O)OCC)CCCC2,-28.4% (inactive),–
CCOc1ccc(Nc2nc(Cl)nc(N3CCN(c4ccc(OC)cc4)CC3)n2)cc1,–,18.4 µM (active)
O=C(c1cccc(F)c1)N1CCC2(CCCN(Cc3ccncc3)C2)CC1,-20.6% (inactive),–
CCOC(=O)c1cnc2nc(SCc3ccccc3Cl)[nH]n2c1=O,-4.22% (inactive),–
CCCCCCSc1ccc([C@@H]2[C@@H]3C(=O)N(CC)C(=O)[C@@H]3[C@]3(C(=O)OC)CCCCN23)cc1OC,–,20.6 µM (active)
COc1ccc(Br)c2c1C(=O)CC2,5.78% (inactive),–
CCCCN(CC)C(=O)C1CCCN(S(=O)(=O)c2cccc3nsnc23)C1 (centres undefined),–,25.9 µM (active)
CC(=O)NC12CC3CC(C1)CC(C(=O)N1CCN(S(=O)(=O)c4cccs4)CC1)(C3)C2,-8% (inactive),–
COc1ccc(NC(=O)CNC(=O)Cc2ccccc2)cc1OC,1.52% (inactive),–
CCOc1ccc(NC(=O)CN(C)C(=O)CCSc2ccc(F)cc2)cc1OCC,-29.6% (inactive),–
COc1cccc(C(=O)CC(=O)C(=O)Nc2ccc([N+](=O)[O-])cc2C)c1,–,23.1 µM (active)
O=S1(=O)CCC(NC(=S)SCc2ccccc2Br)C1 (centres undefined),–,8.2 µM (active)
Cc1cc(-c2ccnc(-n3ncc(C(=O)NC(C)(C)CO)c3C3CC3)n2)c(C)s1,3.64% [at 9.04 µM] (inactive),–
Cc1cc(-c2nnc(SCC(=O)Nc3ccc(F)cc3)n2N)n[nH]1,-11.5% (inactive),–
